Sensor-assay potency score (higher = more potent) data for 40 sequences are collected here from the OligoGym collection.
Also: reference of the scale not given here.

In the first assay the target is PION. Kind of assay: pooled miR-30 sensor sort-seq; sequence = guide strand. The conditions noted are these: shRNA.
Consider TTTCTTCTTTTCTACACCCTGT, for which the sensor-assay potency score (higher = more potent) came out at 0.0243.
Sequence AACATACACACAAACTTCCTGT displayed a sensor-assay potency score (higher = more potent) of 0.437.
Sequence TATAGTTCTGAAGCAGTCGCGT showed a sensor-assay potency score (higher = more potent) of -0.318.
Regarding TTAGTAGACTGAACTAAACTTG, the sensor-assay potency score (higher = more potent) is -0.14.
The same measure, in the same setting: as for TTTTCTTCTTTTCTACACCCTG, the figure is -0.629; as for TAACATACACACAAACTTCCTG, 0.883; as for TTGAACATTAAGTAGGTGGAAG, -0.626.
In the case of TTTTCTAAAACATCTGCGCCGC, the sensor-assay potency score (higher = more potent) was -0.387.
The same measure, in the same setting: as for TAGTAGACTGAACTAAACTTGC, the figure is -0.883.

The target of the next assay is PIP5K1B. The assay is described as above. Particulars: shRNA.
TTGACATCTTGAAAACTCTTAA showed a sensor-assay potency score (higher = more potent) of -0.776.
Same read-out and setting: as for TTGAGGACACAATCTCCTGTGA, the figure is -0.569.
Still for that read-out and setting: as for TTTGAATAGAGTGTAGGCCTGT, the figure is 0.71; as for TTCGCTTATACGTTGAGCCTTT, 0.43.
Still for that read-out and setting: as for TTGCATACAATACAGTCCGTAA, the figure is -1.09; as for TTGGTCTATGAACAGAAACAGT, -1.55.
Turning to TTAAATTCATGTAATAGCCTGG, the sensor-assay potency score (higher = more potent) amounted to 0.247.
TCTAACTTCTTCATTAACCTAT: the sensor-assay potency score (higher = more potent) is 0.135.
On the same count and under the same terms, as for TTGCAGGAAATCTAAGTCCTTA, the figure is -0.188.
Regarding TTGAACTGGAAGGTAACCCTTT, the sensor-assay potency score (higher = more potent) came out at 0.268.
In turn, TAATCCATGATCTTGAAGCTTT had a sensor-assay potency score (higher = more potent) of -0.406.

In another assay the target is PIP5KL1. The description is as above. Particulars: shRNA.
In turn, TAATCCAGCACGTTGAGCTCCC registered a sensor-assay potency score (higher = more potent) of -0.232.
Same read-out and setting: the figure for TTGCGGAGCCCGTAGACTGTGG is -1.6; for TTTGATGTCATACCTCTCGGAG it is -0.872.
On the same count and under the same terms, the figure for TATCCAGTTCCATCTGGCGGAG is -1.65; for TTGGGCTCTCGACTCTTCCGGG it is -0.549.
In turn, TTGATGTCATACCTCTCGGAGA had a sensor-assay potency score (higher = more potent) of -1.04.
The same measure, in the same setting: the figure for TTGAGCTCCCGGAGGAAGGTGG is -0.608; for TTTGGGCTCTCGACTCTTCCGG it is -0.891; for TAGCGCAGTGTCTTCCACAGGT it is 0.0204.
On to TGTCTTCCACAGGTGCTCCAGC, for which the sensor-assay potency score (higher = more potent) is -0.631.
Same read-out and setting: the figure for TACCTCTCGGAGATGCGGCCGG is -0.502; for TATCAGGAGGCTGTAATCCAGC it is -1.11.

Another assay has as its target PITPNM3. The description is as above. The conditions noted are these: shRNA.
On to TATGTGATGCGACCACTGCTGT, for which the sensor-assay potency score (higher = more potent) was -0.671.
Still for that read-out and setting: the figure for TTGCGCAGGATCATGCGCGAGT is -0.913.
Consider TTCTCCTTGATGCTCGTCCAGT, for which the sensor-assay potency score (higher = more potent) is -0.95.
Still for that read-out and setting: as for TTCAGCAGCAATCACATCATTG, the figure is -1.64; as for TTCCTCGCTGTCTTCGTGGATC, -1.05; as for TCTTCGTGGATCTCGATGCTTC, -0.715.
Same read-out and setting: as for TTTGATGAAGCACTCCTGCATG, the figure is -0.502.
Still for that read-out and setting: the figure for TTTGCTGAGACGCTTGCTGCTG is -0.757.
